# Reference: PubChem BioAssay AID1347426 (Functional Genomics Laboratory (NCATS/FGL), 2020)
# The whole screen tested about 31,000 sequences, of which about 1,400 (4.5%) were called active. The entries come from a sample that favours actives as a whole. A number with no mark means an inactive call.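 How the source made its calls: active means median seed-adjusted z-score above 1 or below -1; inactive means the rest.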
# Test: Novel Modifiers of Survival Motor Neuron (SMN) Protein: Gene Identification via Genome-wide siRNA Screen;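 further: luminescence tracks full-length SMN protein made from the SMN2 reporter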
# Details: HEK293T SMN2-luciferase reporter, siRNA knockdown, 72 h; actives lie on both sides
# Summary of the method: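 Luciferase signal, proportional to full-length SMN made from an SMN2 cDNA reporter in stable HEK293T cells, was read 72 h after siRNA reverse transfection. Values were expressed as MAD scores after non-targeting-control normalization and log10 conversion; seed analysis flagged off-targets.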
row,Sequence,median seed-adjusted z-score
1,CCUUAAGAGGGAUGAUAAATT against SAFB,-0.954
2,CCCUGUCUGUGAAGCAUGATT against TXNDC2,-1.29 (active)
3,CUCAGAGUGCAGAACCACATT against TRIM15,0.292
4,CGUGAUCAAUAGGAAAAUUTT against CCL8,0.436
5,CGAGCUACACUGUCCACUUTT against CSGLCA-T,0.146
6,GAAUGUCAUCCGUAUUUCATT against AKR1C3,-0.00538
7,GAACAACCCUAACCCAAGATT against ITGAM,-1.56 (active)
8,GGUGGAUGCUCAAUCCAGATT against FOXO1,0.0591
9,CAUCCACACUUCUCCAGAATT against HK1,-0.129
10,GCAGCUGAGUUCUACAAGATT against RAG1,-1.35 (active)
11,GCUAUUAUCUAAGCACGAATT against ADAMTS20,1.44 (active)
12,GGACUGAUCAUGAACCUCUTT against CPEB3,0.086
13,GCAGAGUCACUUUGACAAUTT against CHRNG,0.221
14,CGACCCAGACAAUAGACUATT against CCNT1,-0.72
15,AGAUGGUCCAAGAUCCAGATT against CHRM4,-0.856
16,UAAUGACCCUAUCUAUAAATT against UGT2B17,-0.0203
17,CCGCGCAGUUCAUCUCAAATT against SNX15,-0.152
18,GGCUUGCGCAAGAUCAAUATT against ATRNL1,-0.142
19,CCACCUUCGAUGUUCCCAUTT against HMG20B,0.231
20,CAUGGGCUCUAUUACGCUUTT against SPEN,-1.69 (active)
21,GCAGCGAGUCAGUAACUUUTT against SUPT4H1,-1.01 (active)
22,GGCAAGUAGAUAGUACAUUTT against ZNF507,-0.262

row,Sequence,median seed-adjusted z-score
1,GAACUGCAAAGACCUGUUUTT against SSU72,-1.64 (active)
2,GUGUGGUACAGAACAUUUATT against GUCA1C,-0.617
3,CAUGGUCACUGCUAGUGUATT against MBOAT1,-1.22 (active)
4,GCUGCUAUUUGAUAGACCATT against HNRNPM,0.499
5,GGAUGGAAGAUAGCUUGAATT against CPEB4,-0.53
6,CAAUGGUCCAAGUCUAACATT against EEF1E1,-1.45 (active)
7,GCAUCAUUGAAGGACUAGATT against HEY1,-0.023
8,UGGACAACUUUGUACCUAATT against EBP,0.017
9,CCAAGGAGCUUACUAUGGATT against SETDB2,0.417
10,GCUAGUCAAGGUUCCUAAATT against GTF2F2,-1.14 (active)
11,CAACCAAAGUCGAAUAUGATT against PLK1,-2.57 (active)
12,CCUCAUGCCUUAAUGAUCATT against ZNF561,-0.00904
13,CGUGUUAGUGAAUAAAGUATT against ZNF771,0.108
14,CCCUGAUCCUAUAGCUAUUTT against ART4,-0.0808
15,GGCUGUAACGUGAACAUCATT against DAPK1,0.27
16,GCAUGGAAGUGUACGAGUATT against THBS3,0.429
17,GCAACUCCAUGUUUCAUAATT against PRMT1,-0.596
18,GGUCUACGUGAACAACUCUTT against KCNMB4,0
19,ACGUGGAAGUGACCCGGAATT against MTX1,-0.159
20,AGACGGUCCUCUUUCGACATT against LOC442229,0.183
21,GUGCUUUGGUGGUACUAUUTT against ELOVL2,-0.456
22,GGAAGAUUAUUACAGUCGATT against RERE,0.129

row,Sequence,median seed-adjusted z-score
1,GAGUUCACCCAGAUCGAAATT against CHMP6,-1.81 (active)
2,GGCAACAACUGGAUCUGAATT against PIGZ,0.74
3,GCAACGUGGACAUUGGUGATT against SOX10,-0.255
4,CAUCCUGUAUAAGUACUAUTT against RNF216,-0.246
5,CCUAAGUUACUACUAGUAUTT against ENPP4,0
6,CCAGAAGCGAAUCACCACATT against POLR2F,-3.52 (active)
7,GCCUCCAAAGGUUACAUUUTT against UBE2E1,0.888
8,GGUACAAAGCAAUCGGACATT against GUCA2B,-0.146
9,GAGUGGAGCGUACAUCCUATT against ZXDA,-0.0748
10,GUAUGAGUGUGACCGGGAATT against MRC2,-1.34 (active)
11,CGGGAGAAGUCCUACCUGUTT against KIF19,0.342
12,AGAACUUUGUGCACCGUGATT against ZAP70,-0.674
13,AGAUGAGGAGUGUCGUCAATT against KLK13,0.452
14,GAGGCUCGGUAAUCAAUGATT against DERL1,0.22
15,GCAUCACCAUUGCUUGGAATT against STAT5B,0
16,AGAUGAUUCUAGAAUCCAATT against STK32B,0.683
17,CCAUUUCCAGAGGCCCAGATT against SLC22A12,-0.148
18,GGAGACUAGUGGUGGGAUATT against CCL16,-0.308
19,ACUUUGUCCGUGUGUCUUATT against SLC30A3,-1.26 (active)
20,GCUUACAUAGCAAAUCUAATT against ST8SIA2,0.516
21,CAAACGACCUUUGCCCAAATT against MED17,-2.06 (active)
22,GGACCACUAUUUACAGCAATT against FUCA2,0.562

row,Sequence,median seed-adjusted z-score
1,GAAUCACCAUUUAAGUGCATT against PDE1C,0.157
2,GGGUUUAUAUCGAACGCAATT against RNF144B,0.642
3,GCAGCUUCAUAACCGAAGATT against PARP1,-0.0913
4,AGAAGAUUCUUGUAUUUAUTT against IL24,-0.125
5,CCAUCGUUUUGGUCUUGUATT against VN1R2,-0.151
6,GCCUUCUGAUGGUAGAUCUTT against RANBP17,-0.123
7,GCUCGUGAUUGAUGCUGCATT against NGB,0
8,GGUUCUUGGGUGAAGGACATT against CHGB,-1.29 (active)
9,GACCUGAUGUGGAAGCAGATT against QDPR,-0.734
10,CAAAAAUGAUUGCGAAUGATT against APOL4,-0.54
11,GAGCAGAUCUUUUUAUGCATT against ZNF664,1.08 (active)
12,GCAUUGACUUGGGUGAAGATT against GPR101,-0.265
13,CAAGAAGCAUUAUUACGAUTT against PPIL2,-0.467
14,GCCUCAGUCUUUGCAGUCUTT against CDCP2,0.0708
15,CAAAGUGACCAAGCAGAGATT against SF3A2,-1.7 (active)
16,GGACAUCGAAAAGUUAGUATT against MX2,-0.0346
17,GCUAUACGGUUGACAACGATT against ISLR,0.00807
18,CGUGCUUUGAGUACCCGAATT against TAT,0.257
19,GGCUUGCUGUAAUUACCCATT against ABCB1,-0.384
20,CCGAAGAAGCAAUAUCGAATT against CRKRS,-1.16 (active)
21,UGAUAGAGAUCAACCCAUATT against PSMB5,-1.37 (active)
22,GGAUGUUCGUCAUAUUGAATT against IRAK3,0.155

row,Sequence,median seed-adjusted z-score
1,GGACCAUUGGUGAUGAGAATT against CD36,-0.000845
2,CAGCAUUUAUCAAGUCUUATT against BMP6,0.301
3,GCUGCUUCAGACUACCAAATT against TXNDC9,-0.176
4,GCAUUCGAAUUAUAGAACATT against SLC16A14,0.464
5,AGGGCACAUUCACCAGUGATT against GCG,-1.18 (active)
6,CCAGUUCGCUAUCACCAAATT against MATN1,-0.271
7,GCUGCGGCAUGAUCACUAATT against LBXCOR1,0.0938
8,GGCUAACUCGAUUUAAGCATT against TIGD2,-0.13
9,CAAGCAUAUUAAUGAGGUUTT against DYRK1A,-1.3 (active)
10,ACCGCUAUGUCUACAUGUUTT against FADS6,-0.637
11,GCUCCUCAAAGGAUAUGAATT against CAB39L,0
12,GACCUUAUAUGUGCAAGGATT against ZNF8,0.97
13,CUGUCAAUGUUAUUACUCUTT against TSG101,1.48 (active)
14,CUCCGUAUCAUAGAUGUAATT against PCDHB3,0.304
15,CCAAUGAUGUAUGAUCUAATT against UBE3A,0.0949
16,CCCAGAUCAUAUACUCCUATT against LYPLAL1,-0.425
17,AGCUGACCGAGUUCCUGCATT against GAL3ST1,0.263
18,GCAAAUACGUGUAGACCUATT against EXOSC9,-0.00796
19,CCAAUUCCAGGUUAACUUUTT against S100A7A,0.212
20,GUCUGCUUUGUAUAGAUAATT against KLRC3,0.833
